# Assay results from the supplement of paper PMC8728848.
# This excerpt belongs to a sample that is enriched for the strongest signals.
# How the values were obtained:
# Assay in all cases: glycan array binding signal (z-score within array); higher = stronger binding
# Settings in all cases: glycan notation: IUPAC condensed, linker removed
# Fuc(a1-2)Gal(b1-3)GalNAc = target: Fuc(a1-2)Gal(b1-3)GalNAc
# Method in brief: (§1)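 The binding signal is a Z-score computed within each array and averaged over linkers. Arrays of the same protein sequence at different concentrations or buffers were also averaged together. Data originate from 3228 arrays in the Consortium for Functional Glycomics database, kept only where the protein sequence was available.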
# [1] = target: Fuc(a1-2)Gal(b1-3)GalNAc(b1-4)[Neu5Ac(a2-3)]Gal(b1-4)Glc
# Method in brief: as §1
# [2] = target: Fuc(a1-2)Gal(b1-3)GlcNAc(b1-2)Man(a1-3)[Fuc(a1-2)Gal(b1-3)GlcNAc(b1-2)Man(a1-6)]Man(b1-4)GlcNAc(b1-4)GlcNAc
# Method in brief: as §1
# [3] = target: Fuc(a1-2)Gal(b1-4)GlcNAc(b1-3)Gal(b1-4)GlcNAc
# Method in brief: as §1
# [4] = target: Fuc(a1-2)Gal(b1-4)[Fuc(a1-3)]GlcNAc
# Method in brief: as §1
# [5] = target: Fuc(a1-2)Gal(b1-4)[Fuc(a1-3)]GlcNAc(b1-3)Gal(b1-4)[Fuc(a1-3)]GlcNAc
# Method in brief: as §1
# [6] = target: Fuc(a1-2)[Gal(a1-3)]Gal(b1-3)GalNAc(b1-3)Gal(a1-4)Gal(b1-4)Glc
# Method in brief: as §1
# [7] = target: Fuc(a1-2)[Gal(a1-3)]Gal(b1-3)GlcNAc(b1-3)GalNAc
# Method in brief: as §1
# [8] = target: Fuc(a1-2)[Gal(a1-3)]Gal(b1-4)[Fuc(a1-3)]Glc
# Method in brief: as §1
# [9] = target: Fuc(a1-2)[GalNAc(a1-3)]Gal
# Method in brief: as §1
# [10] = target: Fuc(a1-2)[GalNAc(a1-3)]Gal(b1-4)GlcNAc(b1-2)Man
# Method in brief: as §1
# [11] = target: Fuc(a1-3)[Gal(b1-4)]GlcNAc(b1-3)Gal(b1-3)[Fuc(a1-4)]GlcNAc
# Method in brief: as §1
# Gal(a1-3)Gal(b1-4)GlcNAc = target: Gal(a1-3)Gal(b1-4)GlcNAc
# Method in brief: as §1
# [12] = target: Gal(a1-3)Gal(b1-4)GlcNAc(b1-2)Man
# Method in brief: as §1
# Gal(a1-4)Gal(b1-4)GlcNAc = target: Gal(a1-4)Gal(b1-4)GlcNAc
# Method in brief: as §1
# [13] = target: Gal(a1-4)Gal(b1-4)GlcNAc(b1-2)Man(a1-3)[Gal(a1-4)Gal(b1-4)GlcNAc(b1-2)Man(a1-6)]Man(b1-4)GlcNAc(b1-4)GlcNAc
# Method in brief: as §1
# [14] = target: Gal(b1-3)GlcNAc(b1-2)Man(a1-3)[GlcNAc(b1-4)][Gal(b1-3)GlcNAc(b1-2)Man(a1-6)]Man(b1-4)GlcNAc(b1-4)GlcNAc
# Method in brief: as §1
# [15] = target: Gal(b1-3)GlcNAc(b1-2)[Gal(b1-3)GlcNAc(b1-6)]Man(a1-6)[Gal(b1-3)GlcNAc(b1-2)Man(a1-3)]Man(b1-4)GlcNAc(b1-4)GlcNAc
# Method in brief: as §1
# [16] = target: Gal(b1-3)GlcNAc(b1-3)GalNAc
# Method in brief: as §1
# [17] = target: Gal(b1-3)[Fuc(a1-4)]GlcNAc(b1-2)Man(a1-3)[Gal(b1-3)[Fuc(a1-4)]GlcNAc(b1-2)Man(a1-6)]Man(b1-4)GlcNAc(b1-4)[Fuc(a1-6)]GlcNAc
# Method in brief: as §1
# [18] = target: Gal(b1-4)GlcNAc(b1-2)Man(a1-3)[GlcNAc(b1-2)Man(a1-6)]Man(b1-4)GlcNAc(b1-4)GlcNAc
# Method in brief: as §1
# [19] = target: Gal(b1-4)GlcNAc(b1-2)[Gal(b1-4)GlcNAc(b1-6)]Man(a1-6)[Gal(b1-4)GlcNAc(b1-2)Man(a1-3)]Man(b1-4)GlcNAc(b1-4)[Fuc(a1-6)]GlcNAc
# Method in brief: as §1
# [20] = target: Gal(b1-4)GlcNAc(b1-2)[Gal(b1-4)GlcNAc(b1-6)]Man(a1-6)[GlcNAc(b1-4)][Gal(b1-4)GlcNAc(b1-2)[Gal(b1-4)GlcNAc(b1-4)]Man(a1-3)]Man(b1-4)GlcNAc(b1-4)[Fuc(a1-6)]GlcNAc
# Method in brief: as §1
# [21] = target: Gal(b1-4)GlcNAc(b1-3)Gal(b1-4)GlcNAc(b1-3)Gal(b1-4)GlcNAc(b1-3)Gal(b1-4)GlcNAc(b1-2)Man(a1-3)[Gal(b1-4)GlcNAc(b1-3)Gal(b1-4)GlcNAc(b1-3)Gal(b1-4)GlcNAc(b1-3)Gal(b1-4)GlcNAc(b1-2)Man(a1-6)]Man(b1-4)GlcNAc(b1-4)[Fuc(a1-6)]GlcNAc
# Method in brief: as §1
# [22] = target: Gal3S(b1-4)[Fuc(a1-3)]Glc6S
# Method in brief: as §1
# GalNAc(b1-3)GlcNAc = target: GalNAc(b1-3)GlcNAc
# Method in brief: as §1
# GalNAc(b1-4)Gal(b1-4)Glc = target: GalNAc(b1-4)Gal(b1-4)Glc
# Method in brief: as §1
# [23] = target: GlcNAc(a1-4)Gal(b1-4)GlcNAc(b1-3)Gal(b1-4)GlcNAc(b1-3)Gal(b1-4)GlcNAc
# Method in brief: as §1
# [24] = target: GlcNAc(b1-3)Gal(b1-4)GlcNAc(b1-3)Gal(b1-4)GlcNAc(b1-3)Gal(b1-4)GlcNAc(b1-2)Man(a1-3)[GlcNAc(b1-3)Gal(b1-4)GlcNAc(b1-3)Gal(b1-4)GlcNAc(b1-3)Gal(b1-4)GlcNAc(b1-2)Man(a1-6)]Man(b1-4)GlcNAc(b1-4)[Fuc(a1-6)]GlcNAc
# Method in brief: as §1
# [25] = target: GlcNAc(b1-3)Gal(b1-4)GlcNAc(b1-3)Gal(b1-4)GlcNAc(b1-3)Gal(b1-4)GlcNAc(b1-3)Gal(b1-4)GlcNAc(b1-2)Man(a1-3)[GlcNAc(b1-3)Gal(b1-4)GlcNAc(b1-3)Gal(b1-4)GlcNAc(b1-3)Gal(b1-4)GlcNAc(b1-3)Gal(b1-4)GlcNAc(b1-2)Man(a1-6)]Man(b1-4)GlcNAc(b1-4)GlcNAc
# Method in brief: as §1
# GlcNAc(b1-3)Man = target: GlcNAc(b1-3)Man
# Method in brief: as §1
# [26] = target: GlcNAc(b1-4)GlcNAc(b1-4)GlcNAc(b1-4)GlcNAc(b1-4)GlcNAc
# Method in brief: as §1
# Kdn(a2-3)Gal(b1-3)GalNAc = target: Kdn(a2-3)Gal(b1-3)GalNAc
# Method in brief: as §1
# [27] = target: Man(a1-3)[Man(a1-6)]Man(a1-6)[Man(a1-3)]Man
# Method in brief: as §1
# [28] = target: Neu5Ac(a2-3)Gal(b1-3)GlcNAc(b1-2)Man(a1-3)[Neu5Ac(a2-3)Gal(b1-3)GlcNAc(b1-2)Man(a1-6)]Man(b1-4)GlcNAc(b1-4)GlcNAc
# Method in brief: as §1
# [29] = target: Neu5Ac(a2-3)Gal(b1-4)GlcNAc(b1-3)Gal(b1-4)GlcNAc(b1-3)GalNAc
# Method in brief: as §1
# [30] = target: Neu5Ac(a2-3)Gal(b1-4)[Fuc(a1-3)]GlcNAc(b1-2)Man
# Method in brief: as §1
# [31] = target: Neu5Ac(a2-3)Gal(b1-4)[Fuc(a1-3)]GlcNAc(b1-3)GalNAc
# Method in brief: as §1
# [32] = target: Neu5Ac(a2-3)Gal6S(b1-4)GlcNAc
# Method in brief: as §1
# [33] = target: Neu5Ac(a2-6)Gal(b1-4)GlcNAc(b1-2)Man(a1-3)[Man(a1-6)]Man(b1-4)GlcNAc(b1-4)GlcNAc
# Method in brief: as §1
# [34] = target: Neu5Ac(a2-6)Gal(b1-4)GlcNAc(b1-3)Gal(b1-4)GlcNAc(b1-3)Gal(b1-4)GlcNAc
# Method in brief: as §1
# [35] = target: Neu5Ac(a2-6)Gal(b1-4)GlcNAc(b1-3)Gal(b1-4)[Fuc(a1-3)]GlcNAc(b1-3)Gal(b1-4)[Fuc(a1-3)]GlcNAc
# Method in brief: as §1
# [36] = target: Neu5Ac(a2-6)Gal(b1-4)GlcNAc(b1-6)[Gal(b1-3)]GalNAc
# Method in brief: as §1
# [37] = target: Neu5Ac(a2-8)Neu5Ac(a2-8)Neu5Ac(a2-3)[Gal(b1-3)GalNAc(b1-4)]Gal(b1-4)Glc
# Method in brief: as §1
# [38] = target: Neu5Gc(a2-3)Gal(b1-4)GlcNAc(b1-3)Gal(b1-4)GlcNAc(b1-2)Man(a1-3)[Neu5Gc(a2-3)Gal(b1-4)GlcNAc(b1-3)Gal(b1-4)GlcNAc(b1-2)Man(a1-6)]Man(b1-4)GlcNAc(b1-4)GlcNAc
# Method in brief: as §1
# [39] = target: Neu5Gc(b2-6)Gal(b1-4)GlcNAc
# Method in brief: as §1
# [40] = target: Neu5Ac(a2-3)Gal(b1-4)[Fuc(a1-3)]GlcNAc(b1-3)Gal(b1-4)GlcNAc
# Method in brief: as §1
# [41] = target: Neu5Ac(a2-3)GalNAc(b1-4)GlcNAc
# Method in brief: as §1
# [42] = target: Neu5Gc(a2-3)Gal(b1-3)[Fuc(a1-4)]GlcNAc
# Method in brief: as §1
binder,measurement,setting,value
"Thrombomodulin Extracellular (Mus musculus), P15306 (protein) MLGIFFLGVLAPASLGLSALAKLQPTGSQCVEHECFALFQGPATFLDASQACQRLQGHLMTVRSSVAADVISLLLSQSSMDLGPWIGLQLPQGCDDPVHLGPLRGFQWVTGDNHTSYSRWARPNDQTAPLCGPLCVTVSTATEAAPGEPAWEEKPCETETQGFLCEFYFTASCRPLTVNTRDPEAAHISSTYNTPFGVSGADFQTLPVGSSAAVEPLGLELVCRAPPGTSEGHWAWEATGAWNCSVENGGCEYLCNRSTNEPRCLCPRDMDLQADGRSCARPVVQSCNELCEHFCVSNAEVPGSYSCMCETGYQLAADGHRCEDVDDCKQGPNPCPQLCVNTKGGFECFCYDGYELVDGECVELLDPCFGSNCEFQCQPVSPTDYRCICAPGFAPKPDEPHKCEMFCNETSCPADCDPNSPTVCECPEGFILDEGSVCTDIDECSQGECFTSECRNFPGSYECICGPDTALAGQISKDCDPIPVREDTKEEEGSGEPPVSPTPGSPTGPPSARPVHSGVLIGISIASLSLVVALLALLCHLRKKQGAARAELEYKCASSAKEVVLQHVRTDRTLQKF",glycan array binding signal (z-score),Fuc(a1-2)Gal(b1-3)GalNAc,-0.717
same,glycan array binding signal (z-score),[1],-0.952
same,glycan array binding signal (z-score),[2],2.48
same,glycan array binding signal (z-score),[3],0.406
same,glycan array binding signal (z-score),[4],-0.221
same,glycan array binding signal (z-score),[5],0.048
same,glycan array binding signal (z-score),[6],1.38
same,glycan array binding signal (z-score),[7],2.8
same,glycan array binding signal (z-score),[8],-1.18
same,glycan array binding signal (z-score),[9],-0.162
same,glycan array binding signal (z-score),[10],1.79
same,glycan array binding signal (z-score),[11],-0.513
same,glycan array binding signal (z-score),Gal(a1-3)Gal(b1-4)GlcNAc,-0.81
same,glycan array binding signal (z-score),[12],-2.66
same,glycan array binding signal (z-score),Gal(a1-4)Gal(b1-4)GlcNAc,-0.239
same,glycan array binding signal (z-score),[13],1.73
same,glycan array binding signal (z-score),[14],0.655
same,glycan array binding signal (z-score),[15],0.399
same,glycan array binding signal (z-score),[16],-0.059
same,glycan array binding signal (z-score),[17],2.94
same,glycan array binding signal (z-score),[18],-1.49
same,glycan array binding signal (z-score),[19],-0.135
same,glycan array binding signal (z-score),[20],-0.329
same,glycan array binding signal (z-score),[21],2.27
same,glycan array binding signal (z-score),[22],2.97
same,glycan array binding signal (z-score),GalNAc(b1-3)GlcNAc,-0.126
same,glycan array binding signal (z-score),GalNAc(b1-4)Gal(b1-4)Glc,3.27
same,glycan array binding signal (z-score),[23],2.52
same,glycan array binding signal (z-score),[24],1.85
same,glycan array binding signal (z-score),[25],-0.332
same,glycan array binding signal (z-score),GlcNAc(b1-3)Man,0.187
same,glycan array binding signal (z-score),[26],1.75
same,glycan array binding signal (z-score),Kdn(a2-3)Gal(b1-3)GalNAc,-0.442
same,glycan array binding signal (z-score),[27],2.92
same,glycan array binding signal (z-score),[28],2.55
same,glycan array binding signal (z-score),[29],-0.036
same,glycan array binding signal (z-score),[30],-1.17
same,glycan array binding signal (z-score),[31],2.09
same,glycan array binding signal (z-score),[32],-0.167
same,glycan array binding signal (z-score),[33],2.56
same,glycan array binding signal (z-score),[34],-0.19
same,glycan array binding signal (z-score),[35],-0.473
same,glycan array binding signal (z-score),[36],-1.23
same,glycan array binding signal (z-score),[37],2.49
same,glycan array binding signal (z-score),[38],1.29
same,glycan array binding signal (z-score),[39],-0.009
"Tap1 (Sordaria macrospora), Q50IV4 (protein) MSHHHHHHHHYTLHLRLINDTSDTLTLVEQTSWWGKNTIWSQVRSTGVHVLSMAASGSSGMLRFQTSKGDFFAVAVGVHNYKRWCDVLVDTADEAPLTKLHPKYYDDKDAKYQALWAQASEFEAKSKSGKTVRIKFYQADGNVLRATVEYL",glycan array binding signal (z-score),[40],-0.144
same,glycan array binding signal (z-score),[41],-0.247
same,glycan array binding signal (z-score),[35],-0.176
same,glycan array binding signal (z-score),[42],-0.24
